Results published in PubChem BioAssay (Tox21).
Calls of active or inactive are those of the source. Calls follow the shape of the dose curve; as a rule, active = well fitted activation curve with a large enough effect in the repeat runs; inconclusive = weak or mixed curves; inactive = flat fitted curve, though single readings scatter.

Experiment: A CellTox Green Cytotoxicity Assay to monitor cytotoxicity in HEK293 cells - 0 hour (AID 1224869); also: nearly all actives have a fitted effect of over 50% in size
Details: CellTox Green fluorescence; series mostly up to 76.8 µM; cytotoxicity: at the top concentration
Method in brief: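 Homogeneous no-lysis format: HEK293 cell suspension mixed with CellTox Green reagent, seeded, incubated 5 h at 37 C/5% CO2, then dosed by pintool with compound in DMSO.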
% is scaled to controls: 0 for no effect and ±100 for the full control effect.

| Structure (SMILES) | cytotoxicity | Potency |
| --- | --- | --- |
| OCC1CC=CCC1 (stereo not given) | -0.0388% (inactive) |  |
| Cc1c(C(=O)NN2CCCCC2)nn(-c2ccc(Cl)cc2Cl)c1-c1ccc(Cl)cc1 | -7.43% [at 35.3 µM] (inactive) |  |
| NC(=O)Cn1c(=O)cc(CCN2CCN(c3nccc4sccc34)CC2)c2ccc(F)cc21 | 0.829% (inactive) |  |
| CC(CCO)CCc1ccccc1 (stereo not given) | -2.98% (inactive) |  |
| Cc1nccn1-c1ccc(Sc2cccc(C3(C(N)=O)CCOCC3)c2)cc1 | 1.41% (inactive) |  |
| CCCc1c(OCCCOc2ccc(OCC(=O)O)cc2)ccc(C(C)=O)c1O | -13.1% (inactive) |  |
| O=C(N[C@@H](c1ccccc1)[C@@H]1CCCCN1)c1cccc(C(F)(F)F)c1Cl | 1.57% (inactive) |  |
| CCC(=O)Oc1ccc(/C(CC)=C(\CC)c2ccc(OC(=O)CC)cc2)cc1 | -1.33% (inactive) |  |
| C[Si](NC1CCCCC1)(NC1CCCCC1)NC1CCCCC1 | 0.162% (inactive) |  |
| C[N+](C)(C)CCOC(N)=O | -0.996% [at 35.3 µM] (inactive) |  |
| O=C(N/N=C/c1ccc([N+](=O)[O-])o1)c1ccc(O)cc1 | -0.143% [at 35.3 µM] (inactive) |  |
| CCOC(=O)N1CCC(n2c(=O)[nH]c3cc(Cl)ccc32)CC1 | -3.23% [at 35.3 µM] (inactive) |  |
| C(=C\c1ccccc1)/CN1CCN(C(c2ccccc2)c2ccccc2)CC1 | -7.39% [at 35.3 µM] (inactive) |  |
| CCOC(=O)[C@@H](C)Oc1ccc(Oc2nc3ccc(Cl)cc3o2)cc1 | -2.26% (inactive) |  |
| C=CC(C)(C)CC(=O)OC | 3.38% (inactive) |  |
| COCCOC(=O)C1=C(C)NC(C)=C(C(=O)OC/C=C/c2ccccc2)C1c1cccc([N+](=O)[O-])c1 (stereo not given) | 0.864% [at 35.3 µM] (inactive) |  |
| Brc1cc(-c2ccc(Br)c(Br)c2Br)cc(Br)c1Br | 2.96% [at 35.3 µM] (inactive) |  |
| CCCCCCCCCCCC(=O)[O][Sn]([CH2]CCC)([CH2]CCC)[O]C(=O)CCCCCCCCCCC | 5.1% [at 35.3 µM] (inactive) |  |
| CCC(Cc1ccccc1)(C(=O)c1ccc(N2CCOCC2)cc1)N(C)C (stereo not given) | -1.13% (inactive) |  |
| CCCCC1C(=O)N(c2ccccc2)N(c2ccc(O)cc2)C1=O (stereo not given) | -0.323% [at 35.3 µM] (inactive) |  |

| Structure (SMILES) | cytotoxicity | Potency |
| --- | --- | --- |
| CCC(C(=O)OCCN(CC)CC)c1ccccc1 (stereo not given) | -2.28% [at 35.3 µM] (inactive) |  |
| CCC1(C)CC(=O)NC1=O (stereo not given) | -5.23% [at 35.3 µM] (inactive) |  |
| CCCCN(CCCC)C(=S)SSC(=S)N(CCCC)CCCC | 7.46% (inactive) |  |
| Nc1ccc(Cl)cc1[N+](=O)[O-] | 9.04% (inactive) |  |
| CN1CCN(CCCN2c3ccccc3Sc3ccc(S(=O)(=O)N(C)C)cc32)CC1 | 6.56% [at 35.3 µM] (inactive) |  |
| CC(C)c1nnc2ccc(-c3ocnc3-c3cc(F)ccc3F)cn12 | -2.97% (inactive) |  |
| Cc1cc(O)c(C(C)C)cc1Cl |  | inactive |
| NC(=O)N(O)[C@@H]1COc2cc(OCc3ccccc3)ccc21 | -0.826% (inactive) |  |
| CN1CCCN=C1/C=C/c1cccs1 | -0.924% [at 35.3 µM] (inactive) |  |
| CC(=O)[C@H]1CC[C@H]2[C@@H]3C=CC4=CC(=O)CC[C@@]4(C)[C@@H]3CC[C@]12C | 0.612% [at 35.3 µM] (inactive) |  |
| O=C(O)c1c(O)c(-c2ccccc2)nc2ccccc12 | -1.99% [at 35.3 µM] (inactive) |  |
| O=C(CCCCCCC(=O)Nc1ccccc1)NO | -3.94% [at 35.3 µM] (inactive) |  |
| Cc1ccnc2ccccc12 | 0.0934% (inactive) |  |
| CO[C@@]12[C@H](COC(N)=O)C3=C(C(=O)C(C)=C(N)C3=O)N1C[C@@H]1N[C@@H]12 | 12.3% [at 35.3 µM] (inactive) |  |
| Cc1cc(S(=O)(=O)O)ccc1N=Nc1c(O)ccc2ccccc12 | -15.4% (inactive) |  |
| CC(C)C(OC(=O)c1ccccc1)C(C)(C)COC(=O)c1ccccc1 (stereo not given) | 4.32% (inactive) |  |
| CC(C)(CCl)c1ccccc1 | 8.25% (inactive) |  |
| c1cc[c]([Bi]([c]2ccccc2)[c]2ccccc2)cc1 | 1.81% (inactive) |  |
| CC1C2CC(CC2C2CCCC(O)C2)C1(C)C (stereo not given) | 0.293% (inactive) |  |
| CC1=C(/C=C/C(C)=C\C=C\C(C)=C\C(=O)O)C(C)(C)CCC1 | -1.93% (inactive) |  |
